Assay [1] deals with POU1 (OCT1 POU domain) (human, UniProt P14859 260-458). Kind of assay: EMSA-SELEX-seq; no BOB1; 20 mM Tris-HCl pH 7.6, 140 mM NaCl, 10% glycerol, 0.5 mM EDTA, 0.05% Triton X-100, 0.1 mg/mL BSA, 0.1 mg/mL poly(dI-dC), 5 mM DTT, room temperature, 20 min; high values mean tight binding. The conditions noted are these: protein: recombinant; dsDNA, one strand shown. The procedure, abridged:
(§1)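 Binding preference is reported as the percentage of sequenced 8-mers that match a motif pattern. Tagged POU-domain proteins were made in E. coli BL21, purified under denaturing conditions and renatured. A 30 ng portion was combined with 300 ng of a PCR-amplified double-stranded random 35-nt library, with or without 28 ng coactivator protein, in 20 μL Tris–HCl pH 7.6 binding buffer for 20 min at RT. Complex bands were excised from native 6% PAGE, eluted and PCR-amplified over four rounds before Illumina sequencing.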
For orientation: A gel shift assay detects complexes by their altered migration in electrophoresis.

Assay [2] has as its target T1, POU2 (OCT2 POU domain) (human, UniProt P09086 175-386).
T1 sequence: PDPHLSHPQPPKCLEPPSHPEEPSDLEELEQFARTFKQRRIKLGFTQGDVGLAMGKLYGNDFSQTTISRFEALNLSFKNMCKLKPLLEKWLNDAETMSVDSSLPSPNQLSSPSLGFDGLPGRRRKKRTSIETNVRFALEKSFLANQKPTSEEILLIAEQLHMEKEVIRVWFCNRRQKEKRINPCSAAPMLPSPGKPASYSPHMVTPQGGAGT
The assay is described as above. The conditions noted are these: protein: recombinant; dsDNA, one strand shown. Put shortly: as §1

The target in assay [3] is POU1 (OCT1 POU domain);BOB1 (OBF1, OCA-B) (human;human, UniProt P14859;Q16633 260-458;1-256, |). Kind of assay: EMSA-SELEX-seq; with BOB1 (ternary complex band); 20 mM Tris-HCl pH 7.6, 140 mM NaCl, 10% glycerol, 0.5 mM EDTA, 0.05% Triton X-100, 0.1 mg/mL BSA, 0.1 mg/mL poly(dI-dC), 5 mM DTT, room temperature, 20 min; high values mean tight binding. The conditions noted are these: protein: recombinant;recombinant; copies: 1;1; dsDNA, one strand shown. The procedure, abridged:
as §1

The target in assay [4] is T2, POU2 (OCT2 POU domain);BOB1 (OBF1, OCA-B) (human;human, UniProt P09086;Q16633 175-386;1-256, |).
T2 sequence 1: T1 sequence
T2 sequence 2: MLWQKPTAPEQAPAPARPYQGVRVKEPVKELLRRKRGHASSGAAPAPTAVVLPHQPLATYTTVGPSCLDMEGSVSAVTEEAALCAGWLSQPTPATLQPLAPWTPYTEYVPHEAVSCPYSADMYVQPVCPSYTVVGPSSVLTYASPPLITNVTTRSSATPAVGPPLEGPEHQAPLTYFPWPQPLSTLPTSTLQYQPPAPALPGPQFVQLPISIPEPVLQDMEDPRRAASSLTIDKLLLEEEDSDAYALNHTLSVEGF
The assay is described as above. The following applies: protein: recombinant;recombinant; copies: 1;1; dsDNA, one strand shown. The procedure, abridged: as §1

Sequence of POU1 (OCT1 POU domain) (P14859 260-458): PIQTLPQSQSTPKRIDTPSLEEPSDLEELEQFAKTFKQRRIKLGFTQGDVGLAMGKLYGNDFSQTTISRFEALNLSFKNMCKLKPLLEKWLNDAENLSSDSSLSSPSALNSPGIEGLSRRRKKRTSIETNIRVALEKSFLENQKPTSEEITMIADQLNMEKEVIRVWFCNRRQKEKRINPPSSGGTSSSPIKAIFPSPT

ACGCGAAA: the binding signal in assay [1] was 0.0179 % of ANNNNAAN 8-mers; in assay [2], 0.0265 % of ANNNNAAN 8-mers; in assay [3], 0.0211 % of ANNNNAAN 8-mers; in assay [4], 0.0314 % of ANNNNAAN 8-mers.
On to ATGCCAAA, for which the binding signal in assay [1] was 0.0458 % of ANNNNAAN 8-mers; in assay [2] it was 0.0501 % of ANNNNAAN 8-mers; in assay [3] it was 0.0464 % of ANNNNAAN 8-mers; in assay [4], 0.0438 % of ANNNNAAN 8-mers.
Regarding AAAATAAT, the binding signal was 0.178 % of ANNNNAAN 8-mers in assay [1], 0.212 % of ANNNNAAN 8-mers in assay [2], 0.153 % of ANNNNAAN 8-mers in assay [3] and 0.155 % of ANNNNAAN 8-mers in assay [4].
Turning to ATAACAAG, the binding signal in assay [1] is 0.0458 % of ANNNNAAN 8-mers; in assay [2], 0.0621 % of ANNNNAAN 8-mers; in assay [3] it was 0.0355 % of ANNNNAAN 8-mers; in assay [4], 0.0462 % of ANNNNAAN 8-mers.
On to AACTTAAT, for which the binding signal was 0.0995 % of ANNNNAAN 8-mers in assay [1], 0.117 % of ANNNNAAN 8-mers in assay [2], 0.0613 % of ANNNNAAN 8-mers in assay [3] and 0.0677 % of ANNNNAAN 8-mers in assay [4].
On to AACTGAAC, for which the binding signal in assay [1] was 0.0179 % of ANNNNAAN 8-mers; in assay [2], 0.019 % of ANNNNAAN 8-mers; in assay [3], 0.0168 % of ANNNNAAN 8-mers; in assay [4] it was 0.0182 % of ANNNNAAN 8-mers.
On to ATAACAAT, for which the binding signal in assay [1] was 0.0622 % of ANNNNAAN 8-mers; in assay [2], 0.088 % of ANNNNAAN 8-mers; in assay [3], 0.0496 % of ANNNNAAN 8-mers; in assay [4], 0.0735 % of ANNNNAAN 8-mers.
On to ACCAGAAA, for which the binding signal in assay [1] is 0.029 % of ANNNNAAN 8-mers; in assay [2], 0.0242 % of ANNNNAAN 8-mers; in assay [3], 0.0254 % of ANNNNAAN 8-mers; in assay [4], 0.0157 % of ANNNNAAN 8-mers.
In the case of AGTAGAAA, the binding signal is 0.0511 % of ANNNNAAN 8-mers in assay [1], 0.0708 % of ANNNNAAN 8-mers in assay [2], 0.0464 % of ANNNNAAN 8-mers in assay [3] and 0.052 % of ANNNNAAN 8-mers in assay [4].
Regarding ATAAGAAG, the binding signal is 0.0614 % of ANNNNAAN 8-mers in assay [1], 0.0771 % of ANNNNAAN 8-mers in assay [2], 0.0562 % of ANNNNAAN 8-mers in assay [3] and 0.0636 % of ANNNNAAN 8-mers in assay [4].
On to ATACGAAT, for which the binding signal in assay [1] is 0.0908 % of ANNNNAAN 8-mers; in assay [2], 0.101 % of ANNNNAAN 8-mers; in assay [3], 0.0687 % of ANNNNAAN 8-mers; in assay [4] it was 0.0759 % of ANNNNAAN 8-mers.
Take AGCTCAAT: the binding signal in assay [1] was 0.037 % of ANNNNAAN 8-mers; in assay [2], 0.0316 % of ANNNNAAN 8-mers; in assay [3], 0.0261 % of ANNNNAAN 8-mers; in assay [4], 0.0223 % of ANNNNAAN 8-mers.
Take AACGTAAT: the binding signal in assay [1] is 0.077 % of ANNNNAAN 8-mers; in assay [2], 0.0823 % of ANNNNAAN 8-mers; in assay [3], 0.0546 % of ANNNNAAN 8-mers; in assay [4] it was 0.071 % of ANNNNAAN 8-mers.
The matching figures for ATGCGAAT: 0.124 % of ANNNNAAN 8-mers, 0.165 % of ANNNNAAN 8-mers, 0.0901 % of ANNNNAAN 8-mers and 0.128 % of ANNNNAAN 8-mers.
In the case of AACAAAAC, the binding signal in assay [1] was 0.0587 % of ANNNNAAN 8-mers; in assay [2] it was 0.0409 % of ANNNNAAN 8-mers; in assay [3] it was 0.0987 % of ANNNNAAN 8-mers; in assay [4], 0.0636 % of ANNNNAAN 8-mers.
With ATCTTAAC, the binding signal was 0.0351 % of ANNNNAAN 8-mers in assay [1], 0.0449 % of ANNNNAAN 8-mers in assay [2], 0.0402 % of ANNNNAAN 8-mers in assay [3] and 0.0512 % of ANNNNAAN 8-mers in assay [4].
Taken in the same sequence, the figures for ACCAAAAG were 0.0236 % of ANNNNAAN 8-mers, 0.0196 % of ANNNNAAN 8-mers, 0.0273 % of ANNNNAAN 8-mers and 0.019 % of ANNNNAAN 8-mers.
Turning to AGCTTAAG, the binding signal in assay [1] is 0.029 % of ANNNNAAN 8-mers; in assay [2], 0.0391 % of ANNNNAAN 8-mers; in assay [3] it was 0.0379 % of ANNNNAAN 8-mers; in assay [4], 0.0355 % of ANNNNAAN 8-mers.
ATTCCAAG: the binding signal in assay [1] is 0.045 % of ANNNNAAN 8-mers; in assay [2] it was 0.0512 % of ANNNNAAN 8-mers; in assay [3], 0.032 % of ANNNNAAN 8-mers; in assay [4] it was 0.0446 % of ANNNNAAN 8-mers.
Regarding AAACTAAA, the binding signal is 0.0503 % of ANNNNAAN 8-mers in assay [1], 0.0483 % of ANNNNAAN 8-mers in assay [2], 0.0523 % of ANNNNAAN 8-mers in assay [3] and 0.0471 % of ANNNNAAN 8-mers in assay [4].
In the case of ATCAAAAA, the binding signal is 0.061 % of ANNNNAAN 8-mers in assay [1], 0.0702 % of ANNNNAAN 8-mers in assay [2], 0.0851 % of ANNNNAAN 8-mers in assay [3] and 0.0636 % of ANNNNAAN 8-mers in assay [4].
AGTTAAAA: the binding signal in assay [1] was 0.0778 % of ANNNNAAN 8-mers; in assay [2], 0.0915 % of ANNNNAAN 8-mers; in assay [3], 0.0831 % of ANNNNAAN 8-mers; in assay [4], 0.0537 % of ANNNNAAN 8-mers.
For the sequence ATACAAAC, the binding signal in assay [1] is 0.0648 % of ANNNNAAN 8-mers; in assay [2] it was 0.0512 % of ANNNNAAN 8-mers; in assay [3], 0.0819 % of ANNNNAAN 8-mers; in assay [4], 0.0528 % of ANNNNAAN 8-mers.
For ATTGCAAA, the binding signal in assay [1] is 0.202 % of ANNNNAAN 8-mers; in assay [2] it was 0.167 % of ANNNNAAN 8-mers; in assay [3], 0.322 % of ANNNNAAN 8-mers; in assay [4], 0.324 % of ANNNNAAN 8-mers.
The matching figures for AACATAAG: 0.0694 % of ANNNNAAN 8-mers, 0.0731 % of ANNNNAAN 8-mers, 0.041 % of ANNNNAAN 8-mers and 0.0396 % of ANNNNAAN 8-mers.
With AATTAAAG, the binding signal was 0.187 % of ANNNNAAN 8-mers in assay [1], 0.22 % of ANNNNAAN 8-mers in assay [2], 0.112 % of ANNNNAAN 8-mers in assay [3] and 0.121 % of ANNNNAAN 8-mers in assay [4].
As for ATGTGAAT, the binding signal in assay [1] is 0.138 % of ANNNNAAN 8-mers; in assay [2] it was 0.158 % of ANNNNAAN 8-mers; in assay [3], 0.0921 % of ANNNNAAN 8-mers; in assay [4], 0.134 % of ANNNNAAN 8-mers.
The matching figures for ATCTTAAA: 0.0648 % of ANNNNAAN 8-mers, 0.0552 % of ANNNNAAN 8-mers, 0.0515 % of ANNNNAAN 8-mers and 0.0636 % of ANNNNAAN 8-mers.
Consider AGAGAAAT, for which the binding signal in assay [1] is 0.0679 % of ANNNNAAN 8-mers; in assay [2], 0.0708 % of ANNNNAAN 8-mers; in assay [3], 0.0753 % of ANNNNAAN 8-mers; in assay [4], 0.0784 % of ANNNNAAN 8-mers.
The matching figures for ACTTCAAA: 0.0256 % of ANNNNAAN 8-mers, 0.0322 % of ANNNNAAN 8-mers, 0.0336 % of ANNNNAAN 8-mers and 0.0256 % of ANNNNAAN 8-mers.

For the origin of these results see paper PMC10812921, “Transcriptional Coactivator BOB1 (OBF1, OCA-B) Modulates the Specificity of DNA Recognition by the POU-Domain Factors OCT1 and OCT2 in a Monomeric Configuration”.
